From the supplement of paper PMC10849652
About 7,900 targets were measured; listed, in parts, are those with a hit and a random draw of the rest. About 0.6% of all pairs of compound and target were hits.

Columns and labels:
Assay in all cases: log2 fold change, soluble protein after heating vs DMSO (PISA); higher = thermal stabilisation; K562 cells, 10 uM, 30 min; active = over 0.2 and 3.5 SD of the protein, either way, in both replicates (recomputed)
[1] = compound: C1=CC=C(C=C1)[C@H](COC2=CC3=C(C=C2)NC(=O)N3)NC(=O)C4=CC=CN(C4=O)CC5=CC(=C(C=C5)F)F
Summary of the method: (§1)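 Aliquots of K562 cells (2×10^6 cells/mL) treated with 10 μM compound for 30 min were heated for 3 min over 48°C-58°C. After pooling and extraction in PBS with 0.5% NP-40 at 4°C, soluble protein from a 21,000xg, 90 min spin was quantified by TMTpro 16plex LC-MS/MS with channel sums equalised. Thermal stability is expressed against control samples, from duplicates, as a log2 fold change.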

[2] = compound: CC1=C(SC2=C1C(=N[C@H](C3=NN=C(N32)C)CC(=O)N)C4=CC=C(C=C4)Cl)C
Summary of the method: as §1

[3] = compound: CC1=C2C(=CC=C1)N=C(N(C2=O)C3=CC=CC=C3C)CN4C=NC5=C(N=CN=C54)N
Summary of the method: as §1

[4] = compound: Cc1sc2c(c1C)C(c1ccc(Cl)cc1)=N[C@@H](CC(=O)OC(C)(C)C)c1nnc(C)n1-2
Summary of the method: as §1

[5] = compound: c1ccc([C@@H]2C[C@H]2NC2CCNCC2)cc1
Summary of the method: as §1

Measured: log2 fold change

DDX39A (UniProt O00148)
Sequence of UniProt O00148 (O00148 whole entry, looked up): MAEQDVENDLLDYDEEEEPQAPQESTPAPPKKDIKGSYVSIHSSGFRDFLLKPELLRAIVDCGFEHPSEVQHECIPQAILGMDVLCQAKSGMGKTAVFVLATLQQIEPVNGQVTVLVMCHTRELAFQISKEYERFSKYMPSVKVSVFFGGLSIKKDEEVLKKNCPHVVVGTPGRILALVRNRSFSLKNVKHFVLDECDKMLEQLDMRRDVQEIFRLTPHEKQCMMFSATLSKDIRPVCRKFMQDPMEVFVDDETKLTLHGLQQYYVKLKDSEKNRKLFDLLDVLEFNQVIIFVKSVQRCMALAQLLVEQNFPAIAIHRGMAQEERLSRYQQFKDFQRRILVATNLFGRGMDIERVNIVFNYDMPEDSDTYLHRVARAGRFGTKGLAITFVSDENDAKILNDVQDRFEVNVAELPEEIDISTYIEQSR
inactive: [1] -0.174 | [2] 0.063 | [3] 0.025 | [4] 0.015 | [5] -0.01

DMXL1 (UniProt Q9Y485)
inactive: [1] -0.017 | [2] 0.003 | [3] 0.071 | [4] -0.016 | [5] -0.05

DBT (UniProt P11182)
Sequence of UniProt P11182 (P11182 whole entry, looked up): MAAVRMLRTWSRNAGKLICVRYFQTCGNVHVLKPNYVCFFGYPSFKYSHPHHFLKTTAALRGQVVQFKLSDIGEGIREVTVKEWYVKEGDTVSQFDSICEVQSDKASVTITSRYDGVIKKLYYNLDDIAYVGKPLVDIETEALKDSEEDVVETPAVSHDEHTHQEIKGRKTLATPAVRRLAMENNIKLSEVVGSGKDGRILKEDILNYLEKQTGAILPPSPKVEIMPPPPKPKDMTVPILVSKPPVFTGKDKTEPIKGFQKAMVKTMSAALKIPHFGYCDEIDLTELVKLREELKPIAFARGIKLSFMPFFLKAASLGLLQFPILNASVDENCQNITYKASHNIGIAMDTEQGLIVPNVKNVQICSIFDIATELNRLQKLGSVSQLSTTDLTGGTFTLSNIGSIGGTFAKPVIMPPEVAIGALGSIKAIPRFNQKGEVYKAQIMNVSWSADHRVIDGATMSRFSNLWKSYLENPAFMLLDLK
inactive: [1] -0.003 | [2] -0.004 | [3] 0.012 | [4] 0.062 | [5] 0.007

CTSA (UniProt P10619)
Sequence of UniProt P10619 (P10619 whole entry, looked up): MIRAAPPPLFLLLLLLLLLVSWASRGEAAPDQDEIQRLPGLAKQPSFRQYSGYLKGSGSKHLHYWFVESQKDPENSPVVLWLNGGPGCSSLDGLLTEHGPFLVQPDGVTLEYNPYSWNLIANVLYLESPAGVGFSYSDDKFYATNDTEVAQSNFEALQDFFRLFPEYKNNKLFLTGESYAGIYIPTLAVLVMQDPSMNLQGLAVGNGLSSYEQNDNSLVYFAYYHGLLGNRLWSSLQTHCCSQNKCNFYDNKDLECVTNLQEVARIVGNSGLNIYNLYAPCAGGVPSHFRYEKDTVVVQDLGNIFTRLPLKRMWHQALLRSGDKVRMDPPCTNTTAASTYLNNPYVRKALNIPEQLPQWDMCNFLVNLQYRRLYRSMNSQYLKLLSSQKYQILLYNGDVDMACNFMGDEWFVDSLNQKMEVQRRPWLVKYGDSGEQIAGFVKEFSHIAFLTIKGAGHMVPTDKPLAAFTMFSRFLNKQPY
inactive: [1] 0.004 | [2] -0.063 | [3] -0.034 | [4] -0.018 | [5] 0.03

EIF2AK1 (UniProt Q9BQI3)
Sequence of UniProt Q9BQI3 (Q9BQI3 whole entry, looked up): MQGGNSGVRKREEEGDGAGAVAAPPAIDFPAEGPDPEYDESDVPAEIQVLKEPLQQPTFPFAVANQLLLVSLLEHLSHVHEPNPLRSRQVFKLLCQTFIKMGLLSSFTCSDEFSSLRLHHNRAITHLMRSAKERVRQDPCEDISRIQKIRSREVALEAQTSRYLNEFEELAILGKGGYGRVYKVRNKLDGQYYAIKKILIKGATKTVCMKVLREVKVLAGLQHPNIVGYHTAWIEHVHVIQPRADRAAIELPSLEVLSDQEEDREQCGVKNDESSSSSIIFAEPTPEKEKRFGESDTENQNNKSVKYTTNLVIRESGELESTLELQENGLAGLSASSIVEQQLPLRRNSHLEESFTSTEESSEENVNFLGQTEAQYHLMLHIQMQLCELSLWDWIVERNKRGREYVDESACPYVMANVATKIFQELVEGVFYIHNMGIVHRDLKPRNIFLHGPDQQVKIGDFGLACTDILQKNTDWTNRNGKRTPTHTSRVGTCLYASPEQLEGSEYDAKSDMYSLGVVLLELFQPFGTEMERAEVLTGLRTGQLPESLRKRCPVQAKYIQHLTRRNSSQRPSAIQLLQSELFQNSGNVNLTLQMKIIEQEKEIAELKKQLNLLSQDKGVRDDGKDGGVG
inactive: [1] 0.025 | [2] -0.036 | [3] -0.051 | [4] 0.025 | [5] 0.018

DDX4 (UniProt Q9NQI0)
Sequence of UniProt Q9NQI0 (Q9NQI0 whole entry, looked up): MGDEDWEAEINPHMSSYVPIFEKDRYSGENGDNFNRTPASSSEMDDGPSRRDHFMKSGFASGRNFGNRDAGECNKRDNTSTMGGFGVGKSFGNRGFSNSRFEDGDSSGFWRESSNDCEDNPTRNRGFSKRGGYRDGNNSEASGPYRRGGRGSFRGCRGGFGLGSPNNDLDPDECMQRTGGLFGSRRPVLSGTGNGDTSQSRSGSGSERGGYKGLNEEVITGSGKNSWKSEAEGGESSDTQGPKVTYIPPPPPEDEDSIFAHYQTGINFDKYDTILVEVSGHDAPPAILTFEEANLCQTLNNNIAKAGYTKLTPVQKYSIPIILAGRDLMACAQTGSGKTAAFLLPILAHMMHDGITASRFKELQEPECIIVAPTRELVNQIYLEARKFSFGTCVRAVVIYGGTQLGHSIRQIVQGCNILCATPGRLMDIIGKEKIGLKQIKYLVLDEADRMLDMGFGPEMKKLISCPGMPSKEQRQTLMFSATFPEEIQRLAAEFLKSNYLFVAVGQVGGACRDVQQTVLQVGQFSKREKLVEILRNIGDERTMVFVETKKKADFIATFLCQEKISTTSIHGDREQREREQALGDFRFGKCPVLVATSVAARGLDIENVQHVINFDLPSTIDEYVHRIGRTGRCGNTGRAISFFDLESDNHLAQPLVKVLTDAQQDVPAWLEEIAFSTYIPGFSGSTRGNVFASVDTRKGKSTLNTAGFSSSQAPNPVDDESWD
inactive: [1] 0.052 | [2] -0.11 | [3] 0.213 | [4] 0.274 | [5] 0.001

EEF1D isoform 2 (UniProt P29692)
Sequence of UniProt P29692 (P29692 whole entry, looked up): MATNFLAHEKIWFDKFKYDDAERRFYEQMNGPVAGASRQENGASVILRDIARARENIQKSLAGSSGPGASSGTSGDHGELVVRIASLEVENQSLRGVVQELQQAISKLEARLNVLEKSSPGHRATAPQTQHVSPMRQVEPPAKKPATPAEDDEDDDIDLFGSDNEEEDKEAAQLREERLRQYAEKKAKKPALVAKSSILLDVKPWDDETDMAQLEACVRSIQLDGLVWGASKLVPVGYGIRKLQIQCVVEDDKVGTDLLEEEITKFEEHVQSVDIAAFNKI
inactive: [1] -0.031 | [2] 0.003 | [3] 0.073 | [4] 0.012 | [5] -0.011

FAM117A (UniProt Q9C073)
Sequence of UniProt Q9C073 (Q9C073 whole entry, looked up): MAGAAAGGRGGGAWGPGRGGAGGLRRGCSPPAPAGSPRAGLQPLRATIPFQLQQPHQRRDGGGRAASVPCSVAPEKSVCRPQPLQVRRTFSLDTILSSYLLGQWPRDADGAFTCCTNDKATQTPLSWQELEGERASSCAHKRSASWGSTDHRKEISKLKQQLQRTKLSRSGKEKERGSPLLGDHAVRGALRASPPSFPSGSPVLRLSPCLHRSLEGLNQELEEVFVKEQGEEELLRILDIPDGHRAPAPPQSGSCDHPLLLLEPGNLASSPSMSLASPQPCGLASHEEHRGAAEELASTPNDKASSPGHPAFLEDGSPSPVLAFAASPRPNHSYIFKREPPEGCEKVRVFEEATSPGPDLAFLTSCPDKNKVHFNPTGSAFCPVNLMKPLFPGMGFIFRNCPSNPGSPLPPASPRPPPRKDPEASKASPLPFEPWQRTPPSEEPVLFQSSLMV
inactive: [1] -0.004 | [2] 0.057 | [3] 0.027 | [4] 0.01 | [5] 0.012

ETNK1 (UniProt Q9HBU6)
Sequence of UniProt Q9HBU6 (Q9HBU6 whole entry, looked up): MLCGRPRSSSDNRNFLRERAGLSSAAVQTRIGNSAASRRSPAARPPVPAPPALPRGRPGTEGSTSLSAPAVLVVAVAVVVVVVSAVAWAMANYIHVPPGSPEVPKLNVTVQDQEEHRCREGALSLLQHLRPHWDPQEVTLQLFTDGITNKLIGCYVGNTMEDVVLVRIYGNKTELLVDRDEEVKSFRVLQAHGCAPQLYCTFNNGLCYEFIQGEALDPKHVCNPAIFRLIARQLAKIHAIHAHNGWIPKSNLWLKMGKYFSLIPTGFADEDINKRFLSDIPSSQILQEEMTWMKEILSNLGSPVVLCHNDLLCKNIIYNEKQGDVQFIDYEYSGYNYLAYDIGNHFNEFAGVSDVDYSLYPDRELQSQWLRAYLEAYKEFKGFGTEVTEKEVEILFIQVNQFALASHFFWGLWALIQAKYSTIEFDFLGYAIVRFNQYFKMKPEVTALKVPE
inactive: [1] 0 | [2] 0.044 | [3] 0.071 | [4] -0.092 | [5] 0.022
